The results in this text go back to PubChem BioAssay (NCI).

Molecules are shown by their SMILES. The panel holds about 83,000 compounds, 20% with a hit somewhere; the sample as a whole holds those more often.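 Results are percent growth after 48 hours of single-concentration exposure. 100 means growth as in untreated cells, lower positive values show inhibition; negative values down to -100 show cell death.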 Unmarked numbers belong to inactive results. Activity calls are given as the source filed them.

For the test, the system named is RPMI-8226 leukemia. As to the kind of experiment: NCI-60 one-dose screen, 48 h (100 = growth as untreated, 0 = no growth, -100 = all killed). To be noted: 10 µM unless noted. The protocol: Growth inhibition of the RPMI-8226 human tumor cell line is measured as a screen for anti-cancer activity. Cells are grown in 96 well plates and exposed to the test compound for 48 hours. Compounds are tested at a single concentration, which is 10^-5 M for most compounds. The reported endpoint is percent growth (GI% or GIPRCNT), where numbers from 0 - 100% represent growth inhibition, and numbers from -100% - 0 represent cell death. For example, a value of 40 represents 60% growth inhibition. A value of 0 means no net growth occurred over the course of the experiment. A value of -40 indicates 40% of cells at the beginning of the experiment died by the end of the experiment. A value of -100 means all cells are dead at the end of the experiment.
NCI-60 Human Tumor Cell Lines Screen was performed using the standard one-dose NCI protocol, which is described in more detail at https://dtp.cancer.gov/discovery_development/nci-60/default.htm.
Compounds with GIPRCNT values below 10 were considered active. Activity score was based on GIPRCNT using the following formula: […]
Score is 0 for GIPRCNT values of 100 or above, 50 for GIPRCNT values of 0, and 100 for GIPRCNT values of -100.
With `Fc1ccc(Nc2ncnc3ccc(-c4cn[nH]c4)cc23)cc1Cl`, the growth was 38.9%. For `COc1ccc(OCC(O)CN2CCN(c3ccc(Cl)cc3)CC2)cc1` (stereo not given), the growth is 98.9%. With `O[C@@H]1CCO[C@H](c2ccc3ccccc3c2)C1`, the growth is 96.4%. As for `CC(=O)n1cc(/C=C2\N=C(c3ccc(Cl)cc3)N(c3ccc(S(=O)(=O)Nc4nccs4)cc3)C2=O)c2ccccc21`, the growth was 62%. In the case of `O=C(NCCNc1nccc(-c2c(-c3cccc(O)c3)nc3sccn23)n1)Nc1cccc(C(F)(F)F)c1`, the growth is -4.81% (active). To `Cc1cc(NC(=O)c2cccc(C(F)(F)F)c2)ccc1-n1ccc2c(NC(=O)c3ccccc3)nccc21` belongs 73.3%. As to `O=C(C[n+]1ccccc1Cl)c1ccc2c(c1)CCCC2`, the growth was 90.3%. In the case of `O=C(O)c1cc2ccccc2cc1Nc1ccccc1`, the growth was 78.4%.

Consider `C=C1C(=O)O[C@H]2[C@H]1CC/C(CNC(=O)/C1=C/CC[C@@]3(C)O[C@H]3[C@H]3OC(=O)C(=C)[C@@H]3CC1)=C\CC[C@@]1(C)O[C@@H]21`, for which the growth was 78.8%.

Take `O=C1OC(N(Cc2ccc(Cl)cc2)c2ccccc2)c2ccccc21` (stereo not given): the growth is 97.2%. For `C[C@]12CC[C@@H]3c4ccc(O)c(N)c4CC[C@H]3[C@@H]1CC[C@@H]2O`, the growth is 85.5%. Regarding `CC1(C)N=C(N)N=C(N)N1c1cccc(CCCCc2ccccc2)c1`, the growth is -50% (active). For `COc1ccc(Cl)cc1NC(=O)c1cc2c([nH]1)-c1nc(NC(=O)C(C)C)sc1CC2`, the growth was 93.7%.

For `COc1ccc(C2=NN(C(=O)COc3ccc(Cl)cc3)C(O)(c3cc(F)c(Cl)cc3Cl)C2)cc1OC` (stereo not given), the growth was -74.8% (active). To `CCOC(=O)NNc1nncc2ccccc12` belongs 105%; to `Nc1n[nH]c2cccc(C#Cc3cccc(NC(=O)c4cccc(C(F)(F)F)c4)c3)c12`, 29.3%.

Regarding `Cc1ccc(-c2cn3cc([N+](=O)[O-])ccc3n2)cc1`, the growth was 72.6%. Take `O=S(=O)(CCN1CCOCC1)Nc1cc(-c2ccc3ncnc(Nc4ccc(F)c(Cl)c4)c3c2)cnc1Cl`: the growth was 9.83% (active). Turning to `O=C(C[n+]1cccc(Br)c1)c1ccc2c(c1)CCCC2`, the growth was 96%. In the case of `Cc1cn(C2CC(F)C(CO)O2)c(=O)[nH]c1=O` (stereo not given), the growth is 82.5%.

On to `CCOC(=O)n1cnc2c(Cl)ncnc21`, for which the growth is 116%. Then `CC(CN(C)C)CN1c2ccccc2CCc2ccccc21` (stereo not given), with 90.4%; and `OC[C@@H](O)C(O[C@@H]1O[C@H](CO)[C@H](O)[C@H](O)[C@H]1O)[C@H](O)[C@@H](O)CO` (stereo not given in full), with 103%; and `O=[N+]([O-])c1cccc(C(c2ccccc2)c2ccccc2)c1`, with 82.9%. `COc1ccccc1S(=O)(=O)Nc1ccc2c3c(cc(-c4ccoc4)nc13)C(=O)N2C`: the growth is 15.5%. `CN(C)C(=O)Nc1nc2cc(Cl)c(Cl)cc2[nH]1`: the growth was -15.7% (active).

On to `C#C[C@@]1(O)[C@@H](CO)O[C@@H](n2cc(C(F)(F)F)c3c(N)ncnc32)[C@@H]1O`, for which the growth was -33.6% (active).

Turning to `COc1cc(/C=C2/Oc3cc4occc4c(OC)c3C2=O)ccc1OCC(=O)Nc1ccncc1`, the growth is 91.4%. Then `O=C(Nc1cccc(-n2ccc3c(NC(=O)c4ccccc4)nccc32)c1)Nc1ccc(Cl)c(C(F)(F)F)c1`, with -35% (active); and `N#Cc1c2c(c(N)[nH]c1=O)C(=O)NC2(O)c1ccccc1` (stereo not given), with 107%; and `Nc1ncnc2c1ccn2-c1cccc(NC(=O)c2cccc(C(F)(F)F)c2)c1`, with 52.9%. Consider `Clc1ccc(CN2COc3c(ccc4cccnc34)C2)cc1Cl`, for which the growth is -19.3% (active).

For `O=C(Nc1ccc(-n2cc(-c3ccncc3)c(-c3ccc(O)c(Cl)c3)n2)cc1)c1cc(C(F)(F)F)cc(C(F)(F)F)c1`, the growth is 27.9%. Then `COc1ccc(C(=O)NC(=O)Nc2ccc3c(c2)NC(=O)/C3=C\c2[nH]c(C)c(C(=O)O)c2C)cc1`, with 83.2%. For `O=C(Nc1ccc(Cl)c(Cl)c1)Nc1ccc(Cl)c([N+](=O)[O-])c1`, the growth was -36.2% (active). For `COc1ccc(-c2nn(-c3ccc(NC(=O)Nc4ccc(Cl)c(C(F)(F)F)c4)cc3)cc2-c2ccncc2)cc1Cl`, the growth was -33.1% (active).

On to `Nc1nccc2c1ccn2-c1ccc(NC(=O)Nc2cccc(C(F)(F)F)c2)cc1`, for which the growth is 67.4%. On to `COc1ccc(-c2nn(-c3ccc(NC(=O)c4ccc(Cl)c(C(F)(F)F)c4)cc3)cc2-c2ccncc2)cc1Cl`, for which the growth was -38.2% (active). In the case of `COc1cc2c(/C=C3/C(=O)Nc4ccc(O)cc43)c(Cl)n(Cc3cc(OC)c(OC)c(OC)c3)c2cc1C`, the growth was -22.9% (active). With `COc1cc(NC(=O)C#Cc2ccccc2)c(OC)cc1Cl`, the growth is 10.8%.
